Each structure is given as a SMILES string. Compounds without any hit were thinned out: in the full panel of roughly 83,000, 20% have a hit.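 Activity criterion: percent growth below 10, measured after cells in 96-well plates were exposed to a single compound concentration for 48 hours.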 A number with no mark means an inactive call. Active and inactive are the calls of the source.

This passage reports growth results from PubChem BioAssay (NCI).

One assay concerns MDA-MB-435 melanoma. The assay can be described thus: NCI-60 one-dose screen, 48 h (100 = growth as untreated, 0 = no growth, -100 = all killed). The following applies: 10 µM unless noted.
For `N#CC1=C(NC=O)Oc2c(ccc3ccccc23)C1c1ccccc1` (stereo unspecified), the growth is -33% (active). Same read-out and setting: to `O=C(Cc1ccc(F)c(F)c1)Nc1cc(C2(C(F)(F)F)CC2)nn1Cc1ccccc1` belongs 0.174% (active).

As for `CCN(CC)CCN1CC(O)=C(c2nc(-c3ccc(Cl)cc3)cs2)C1=N`, the growth is -62.4% (active).

The next assay relates to SW-620 colon. The description is as above. The note with it: 10 µM unless noted.
Take `C[C@H]1[C@H]2[C@H]3CC[C@@H]4[C@@]5(C)C/C(=C/c6ccco6)C(=O)C(C)(C)[C@@H]5CC[C@@]4(C)[C@]3(C)CC[C@]23CO[C@]1(C)[C@@H](C(=O)/C=C\c1ccco1)C3`: the growth is 99.3%.

`O=C(CCCCCCN1CC(=O)N2[C@@H](c3ccccc3Cl)c3[nH]c4ccccc4c3C[C@H]2C1=O)NO`: the growth was 49.1%. Take `O=C(Nc1cccc(C(F)(F)F)c1)Nc1cccc(C(F)(F)F)c1`: the growth is 15.2%.

As to `CC1=C([Se]CC(OC(=O)CC[Se]c2ccccc2)C(=O)NCCCCCC(=O)OCc2ccccc2)C(=O)c2ccccc2C1=O` (stereo unspecified), the growth is 104%. The same measure, in the same setting: to `CCCCNC(=O)Oc1ccc2c(=O)c3sc4c(=O)c5ccccc5c(=O)c4c3c(=O)c2c1` belongs -75.6% (active); to `C=C1C(=O)O[C@H]2[C@H]1CC/C(COC(=O)C(=O)c1c[nH]c3ccc(OC)cc13)=C\CC[C@@]1(C)O[C@@H]21`, -61.4% (active). With `O=c1[nH]nc(-c2ccccc2)c2c(-c3ccccc3)onc12`, the growth is 22.2%. Same read-out and setting: in the case of `COc1cc(-c2nn(-c3ccccc3)cc2-c2ccnc(NCCNS(=O)(=O)c3ccc(Cl)cc3)n2)ccc1Cl` it was 51.1%; in that of `CCCCn1c(=O)c2c(nc(NCCc3ccc(O)c(O)c3)n2CCC)n(CCCC)c1=O`, 89.1%; in that of `S=C(c1ccc2c(c1)OCO2)N1CCN(c2ccccc2Cl)CC1`, 102%. The same measure, in the same setting: in the case of `CC1=NOC(=O)/C1=C\c1ccc(O)cc1` it was 102%; in that of `O=[N+]([O-])c1ccc(N2c3ccncc3Sc3ccncc32)cc1`, 103%. With `C=CCNc1nc(NN2C(=O)c3cccc4cccc(c34)C2=O)nc(-n2cnc3ccccc32)n1`, the growth is 90.6%. In the case of `Nc1ccc2c(c1)c(N)nn2C(=O)Nc1ccc(Cc2ccccc2)cc1`, the growth is 93.4%. Consider `COC(=O)c1ccc(CSc2nnc(-c3c(C)nc4ccc(C)cn34)o2)cc1`, for which the growth is 108%. With `Cc1cc(O)c(C2=NN(c3ccc(S(N)(=O)=O)cc3)C(c3ccccc3Cl)C2)cc1Cl` (stereo unspecified), the growth is -27.4% (active).

As for `Cc1ccc(Cc2cnc(NC(=O)c3ccc4noc(-c5ccccc5)c4c3)s2)cc1`, the growth is 89.1%. Turning to `Cn1cc(-c2csc(-c3cccc(F)c3)n2)c2cccnc21`, the growth was -49.8% [100 µM] (active). On the same count and under the same terms, in the case of `COc1c(CCC[P+](c2ccccc2)(c2ccccc2)c2ccccc2)cc2c(c1OC)OCO2` it was 13.1%; in that of `Cc1ccc(Nc2nc(N)nc(CSCC(=O)NN)n2)cc1`, 98.9%.

`O=C(N/N=C/c1ccncc1)c1ccc(C(F)(F)F)nc1Nc1cccc(C(F)(F)F)c1`: the growth is 14.8%. Consider `COc1cc2c(cc1-c1c(C)noc1C)ncc1nc(C3CCC(F)(F)CC3)n(C3CCC(OC(F)F)CC3)c12` (stereo unspecified), for which the growth was 75.1%. Still for that read-out and setting: in the case of `O=c1[nH][n+](-c2ccc(Cl)cc2)no1` it was 40.8%; in that of `O=C(CCc1nnc(CN(c2ccccc2)c2ccccc2)o1)c1nc2ccccc2[nH]1`, 103%; in that of `Cc1cccc(Cc2cnc(NC(=O)c3ccc4nnsc4c3)s2)c1`, 80.5%. Same read-out and setting: in the case of `Cc1ccc(C(=O)COc2cccc(/C=C3\Oc4ccccc4C3=O)c2)cc1` it was 123%; in that of `CN(C)CCC=C1c2ccccc2C(C)(C)c2ccccc21`, 86%; in that of `COc1cc(C2CC(c3cc(OC)c(OCCCOc4ccc(-n5c(/C=C/c6ccccc6)nc6ccccc6c5=O)cc4)c(OC)c3)=NO2)cc(OC)c1OC` (stereo unspecified), 104%. Same read-out and setting: to `CS(=O)c1cccc(-c2ccc3nc(N)n(-c4ccc(C(F)(F)F)cc4)c(=O)c3c2)c1` (stereo unspecified) belongs 103%. In the case of `CC(C)(C)C(CCc1ccc(Cl)cc1)N1CCN(C2CCCCC2)CC1` (stereo unspecified), the growth is 35%. Still for that read-out and setting: in the case of `CNC(=O)CCN1CCN(CC/C=C2\c3ccccc3Sc3ccc(Cl)cc32)CC1` it was 86.9%; in that of `O=c1ssc(Cl)c1-c1ccccc1`, 95.2%; in that of `O=C1CC(N2C(=O)/C(=C/C(Cl)=C\c3ccc([N+](=O)[O-])cc3)SC2=S)C(=O)N1c1ccc(O)cc1` (stereo unspecified), 0.226% (active). Still for that read-out and setting: in the case of `COC(=O)CCC1=C(C)C2=NC1=CC1=NC(=CC3=NC(=Cc4[nH]c(/c(=C(/C)O)c4C)=C2)C(C(C)=O)=C3C)C(C)=C1CCC(=O)OC` it was 103%; in that of `CC1SC(c2ccc(OCc3ccccc3)cc2)N(NC(=O)C(O)(c2ccccc2)c2ccccc2)C1=O` (stereo unspecified), 69.7%; in that of `N#CC1=C(NC=O)Oc2c(ccc3ccccc23)C1c1ccccc1` (stereo unspecified), 21.3%. On the same count and under the same terms, in the case of `O=C(Cc1ccc(F)c(F)c1)Nc1cc(C2(C(F)(F)F)CC2)nn1Cc1ccccc1` it was 11.5%; in that of `CCN(CC)CCN1CC(O)=C(c2nc(-c3ccc(Cl)cc3)cs2)C1=N`, -56.2% (active).
